About 83,000 compounds went through this panel and 20% of them were active in at least one assay; those are over-represented in the sample as a whole.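 Interpretation: 100, growth as untreated; towards 0, rising growth inhibition; 0, no net growth; 0 to -100, cell death. Compounds scoring below 10 were considered active.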 A number with no mark means an inactive call. Active and inactive are the calls of the source.
Columns and labels:
Assay in all cases: NCI-60 one-dose screen, 48 h (100 = growth as untreated, 0 = no growth, -100 = all killed)
Details in all cases: 10 µM unless noted
[1] = tested on: HCT-15 colon
[2] = tested on: HT29 colon
[3] = tested on: SNB-75 CNS
[4] = tested on: SNB-19 CNS
[5] = tested on: U251 CNS
[6] = tested on: PC-3 prostate
[7] = tested on: SK-MEL-5 melanoma
[8] = tested on: UACC-62 melanoma
[9] = tested on: LOX IMVI melanoma
[10] = tested on: SK-MEL-28 melanoma

Question: What does the source list for `CS(=O)(=O)Nc1cc(-c2ccc3ncnc(Nc4cccc(Cl)c4)c3c2)cnc1Cl`?
Answer: growth [1]: 4.71% (active); growth [2]: 2.65% (active); growth [3]: -10.4% (active); growth [4]: 18%; growth [5]: -2.63% (active); growth [6]: -2.27% (active); growth [7]: -95.6% (active); growth [8]: -23.6% (active)

Question: How did the growth [1] turn out when `CCN1C(=O)N(CC)C2C1NN=c1s/c(=C\c3ccc([N+](=O)[O-])cc3)c(=O)n12` (configuration not stated) was run?
Answer: 16.3%

Question: What about the growth [2] of the same compound?
Answer: 5.2% (active)

Question: What about the growth [3] of the same compound?
Answer: 0.315% (active)

Question: And the growth [4]?
Answer: 31.6%

Question: And the growth [5]?
Answer: 20.8%

Question: What about the growth [6] of the same compound?
Answer: 32.6%

Question: And the growth [7]?
Answer: 27.6%

Question: What about the growth [8] of the same compound?
Answer: 27.7%

Question: And the growth [9]?
Answer: 36.8%

Question: What does the source list for `CN(CCNc1ccc(C(=N)N)cc1)c1ccc(C(=N)N)cc1`?
Answer: growth [1]: 84.5%; growth [2]: 101%; growth [3]: 96.8%; growth [4]: 104%; growth [5]: 81.2%; growth [6]: 82.2%; growth [7]: 67%; growth [8]: 72.6%; growth [9]: 82.4%

Question: How did the growth [1] turn out when `O=C(Nc1ccccc1C(F)(F)F)C1=NCCCCN1` was run?
Answer: 97.8%

Question: And the growth [2]?
Answer: 98.7%

Question: And the growth [3]?
Answer: 88%

Question: And the growth [4]?
Answer: 97.7%

Question: And the growth [5]?
Answer: 103%

Question: And the growth [6]?
Answer: 96.5%

Question: What about the growth [7] of the same compound?
Answer: 100%

Question: What about the growth [8] of the same compound?
Answer: 93.3%

Question: What about the growth [9] of the same compound?
Answer: 96.2%

Question: For `COCCNC(=O)Cc1cc(-c2ccc(Cl)cc2)n(-c2ccccc2)c1C`, which growth [1] is on record?
Answer: 81.8%

Question: And the growth [2]?
Answer: 84.8%

Question: And the growth [3]?
Answer: 68.5%

Question: And the growth [4]?
Answer: 79.2%

Question: What about the growth [5] of the same compound?
Answer: 84.5%

Question: What about the growth [6] of the same compound?
Answer: 81%

Question: And the growth [7]?
Answer: 79.3%

Question: And the growth [8]?
Answer: 59.4%

Question: And the growth [9]?
Answer: 85.5%

Question: `COc1cc(OC)cc(C(=O)Nc2cnc(Nc3ccc(N4CCOCC4)nc3)nc2Oc2ccc(C(F)(F)F)cc2)c1` was tested. Which growth [1] did it give?
Answer: 75.4%

Question: And the growth [2]?
Answer: 46.8%

Question: What about the growth [3] of the same compound?
Answer: -14.5% (active)

Question: And the growth [4]?
Answer: 44.1%

Question: And the growth [5]?
Answer: 65.6%

Question: And the growth [6]?
Answer: 71.4%

Question: What about the growth [7] of the same compound?
Answer: 93%

Question: What about the growth [8] of the same compound?
Answer: 76.3%

Question: What about the growth [9] of the same compound?
Answer: 69.7%

Question: What does the source list for `CN1C(=O)N(C)C2C1NN=c1s/c(=C\c3ccc(F)cc3)c(=O)n12` (configuration not stated)?
Answer: growth [1]: 27.3%; growth [2]: 2.74% (active); growth [3]: -7.45% (active); growth [4]: 34.8%; growth [5]: 26.8%; growth [6]: 34.8%; growth [7]: 31.7%; growth [8]: 26.7%; growth [9]: 36.1%; growth [10]: 59.4%

Question: How did the growth [1] turn out when `CCCC1Cc2cc(-n3nc(C)c4c3CC(C)(C)CC4=O)cc(NC3CCC(O)CC3)c2C(=O)N1` (configuration not stated) was run?
Answer: 26.1%

Question: What about the growth [2] of the same compound?
Answer: 11.6%

Question: What about the growth [3] of the same compound?
Answer: 66.6%

Question: And the growth [4]?
Answer: 50%

Question: What about the growth [5] of the same compound?
Answer: 41.5%

Question: What about the growth [6] of the same compound?
Answer: 42.8%

Question: And the growth [7]?
Answer: 40.7%

Question: And the growth [8]?
Answer: 6.33% (active)

Question: And the growth [9]?
Answer: 5.91% (active)

Question: Which results are given for `Cn1cc(-c2csc(-c3cn(C)c4ccc(F)cc34)n2)c2cnccc21`?
Answer: growth [1]: -46.4% (active); growth [2]: -66.8% (active); growth [3]: -73% (active); growth [4]: 3.63% (active); growth [5]: -89.5% (active); growth [6]: 10.5%; growth [7]: -94.1% (active); growth [8]: -69.4% (active); growth [9]: -90% (active)

Question: How did the growth [1] turn out when `COc1cc(C(=O)c2c(-c3ccccc3)oc3ccccc23)cc(OC)c1O` was run?
Answer: 32.1%

Question: And the growth [2]?
Answer: 109%

Question: What about the growth [3] of the same compound?
Answer: -1.53% (active)

Question: And the growth [4]?
Answer: 32.8%

Question: What about the growth [5] of the same compound?
Answer: 25.6%

Question: And the growth [6]?
Answer: 43.9%

Question: What about the growth [7] of the same compound?
Answer: 16.4%

Question: What about the growth [8] of the same compound?
Answer: 35.2%

Question: What about the growth [9] of the same compound?
Answer: 37.2%

Question: What does the source list for `N#C/C(=C/C=C/c1ccccc1)S(=O)c1ccccc1` (configuration not stated)?
Answer: growth [1]: -9.4% (active); growth [2]: -6% (active); growth [3]: 20.8%; growth [4]: -5.13% (active); growth [5]: -81.5% (active); growth [6]: -34.1% (active); growth [7]: -84.7% (active); growth [8]: -57% (active); growth [9]: -80.7% (active); growth [10]: -67.9% (active)

Question: How did the growth [1] turn out when `CCN1C(=O)N(CC)C2C1NN=c1s/c(=C\c3ccc(F)cc3)c(=O)n12` (configuration not stated) was run?
Answer: 13.9%

Question: What about the growth [2] of the same compound?
Answer: 3.48% (active)

Question: And the growth [3]?
Answer: -1.81% (active)

Question: What about the growth [4] of the same compound?
Answer: 28%

Question: And the growth [5]?
Answer: 9.98% (active)

Question: And the growth [6]?
Answer: 25.4%

Question: And the growth [7]?
Answer: 16.8%

Question: What about the growth [8] of the same compound?
Answer: 28.8%

Question: What about the growth [9] of the same compound?
Answer: 20%

Question: For `COc1cc2c(c(OC)c1OC)CCC(c1cccc(C(=O)Nc3ccccc3Br)c1)O2` (configuration not stated), which growth [1] is on record?
Answer: 92%

Question: And the growth [2]?
Answer: 82.4%

Question: And the growth [3]?
Answer: 65.8%

Question: And the growth [4]?
Answer: 90.1%

Question: And the growth [5]?
Answer: 90.7%

Question: And the growth [6]?
Answer: 76.1%

Question: What about the growth [7] of the same compound?
Answer: 86.3%

Question: And the growth [8]?
Answer: 66.2%
